From PubChem BioAssay
Only some compounds are listed: those with a hit (about 5% of all), similar ones and a draw of the others.
SENP6 block = SENP6 protease inhibition | inhibition, % at 10 µM | Q9GZR1 | Recombinant SENP6 catalytic domain, aminoluciferin luminescence | 330,000 compounds, 1.8% hits | AID 2599;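 active = inhibition above about 50% at the single tested dose, limit read from the data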;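 note: plate controls were DMSO wells with enzyme for no effect and DMSO wells lacking enzyme for full effect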
EBI2 antag = blocks human EBI2 receptor beta-arrestin signaling; EBI2 beta-arrestin recruitment, luminescence, 7a,25-OHC stimulated; AID 651636; 360,000 compounds, 0.81% hits; inhibition, % at 5 µM; in the data active = inhibition above about 38%;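 note: enzyme fragment complementation signal reports receptor beta-arrestin coupling in cells; 0% = agonist plus DMSO wells and 100% = wells without agonist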
Target sequence (P32249 whole entry, looked up, the tested form may be a part): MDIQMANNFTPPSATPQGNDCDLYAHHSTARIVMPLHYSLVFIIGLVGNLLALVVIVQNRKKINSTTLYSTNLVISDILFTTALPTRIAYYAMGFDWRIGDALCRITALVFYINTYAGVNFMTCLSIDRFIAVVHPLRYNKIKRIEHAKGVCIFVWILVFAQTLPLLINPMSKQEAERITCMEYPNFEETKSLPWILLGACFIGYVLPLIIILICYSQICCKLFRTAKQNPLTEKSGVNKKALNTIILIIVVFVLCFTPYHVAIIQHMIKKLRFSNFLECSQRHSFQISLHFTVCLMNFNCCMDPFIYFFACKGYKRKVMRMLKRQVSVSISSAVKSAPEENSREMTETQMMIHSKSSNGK
AHR activator = activators of human aryl hydrocarbon receptor | P35869 | AHR-responsive luciferase reporter cells, luminescence | activation, % at 5 µM | 320,000 compounds, 2.5% hits | AID 2796; in the data active = activation above about 47%;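 note: 0% = vehicle wells and 100% = reference agonist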
SENP8 block-1 = SENP8 (human) protease inhibition; AID 602440; recombinant SENP8, Nedd8 substrate fluorescence; 360,000 compounds, 0.64% hits; inhibition, % at 20 µM; in the data active = inhibition mostly above about 40%, no sharp cut-off; inactive = mostly below about 27%
Target sequence (Q96LD8 whole entry, looked up): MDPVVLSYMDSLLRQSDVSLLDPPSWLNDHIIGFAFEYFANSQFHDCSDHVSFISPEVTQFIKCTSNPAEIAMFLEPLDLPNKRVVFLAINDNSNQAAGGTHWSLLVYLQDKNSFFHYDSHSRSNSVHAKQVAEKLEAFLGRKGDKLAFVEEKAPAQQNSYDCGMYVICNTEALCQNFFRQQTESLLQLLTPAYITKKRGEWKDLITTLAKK
SENP8 block-2 = inhibitors of human SENP8 protease | Q96LD8 | purified SENP8, Z-RLRGG-aminoluciferin cleavage, luminescence | inhibition, % at 10 µM | 330,000 compounds, 1.2% hits; in the data active = inhibition above about 50%
SENP7 inh = inhibitors of human SENP7 protease. recombinant SENP7, Z-RLRGG-aminoluciferin luminescence, 40 min. Q9BQF6. inhibition, % at 5 µM. 330,000 compounds, 1.5% hits. AID 434973;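 active = inhibition above about 50% at the single test dose, limit read from the data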;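 note: plate controls were DMSO with enzyme for no effect and no enzyme buffer wells for full effect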
* marks the source's active call; other numbers are inactive results; i = inactive; / = no result shown.

SMILES | SENP6 block | EBI2 antag | AHR activator | SENP8 block-1 | SENP8 block-2 | SENP7 inh
O=C(/C=C/c1ccccc1Cl)Nc1ccc2c(c1)C(=O)NC2=O | 8 | -2 | 35 | -383 | -8 | 5
COC(=O)c1ccc2c(c1)SC1=C(CCCC1=O)N2 | -26 | -10 | 60* | -55 | -3 | 2
C/C(=N\O)c1noc(C)c1C(=O)Nc1nccs1 | 8 | -6 | 50* | 3 | -1 | -6
Oc1ccccc1-c1nc2c3ccccc3c3ccccc3c2[nH]1 | / | -15 | 53* | -276 | / | /
Cc1ccc(NC(=O)CSc2n[nH]c(=O)n2C2CC2)cc1S(=O)(=O)N1CCOCC1 | 6 | -5 | -4 | 9 | 8 | 3
COc1ccccc1Nc1nc(-c2cccc([N+](=O)[O-])c2)cs1 | -12 | 27 | 79* | 11 | 1 | 12
Cc1cc(C(=O)OC(C(=O)Nc2ccc(C)c(Cl)c2)c2ccccc2)c(C)o1 (stereo unspecified) | / | -6 | 3 | 13 | / | /
Cc1[nH]c2c(C)cccc2c1CCNC(=O)c1ccc2c(c1[N+](=O)[O-])C(=O)c1ccccc1C2=O | -3 | 23 | 4 | 43* | 7 | 6
CC1=NN(c2ccccc2)C(=O)/C1=C/C=C/c1ccc(N(C)C)cc1 | / | 56* | / | 38* | / | /
O=C1c2ccccc2C(=O)N1CCCCN(C(=O)c1cccc([N+](=O)[O-])c1)c1ccc(Cl)cc1 | 0 | 28 | 72* | 18 | -3 | 1
O=[N+]([O-])c1ccc(O)c(/C=N\N=C2c3ccccc3-c3ccccc32)c1 | 7 | -4 | 47* | 39 | -3 | 4
COc1ccc(Cl)cc1C(=O)O/N=C(\N)c1ccc(Cl)cc1 | -11 | -1 | 17 | 2 | -13 | 8
Cc1ccc(CNc2ccc(O)cc2)cc1 | 48 | 11 | / | 72* | 44 | 5
COc1ccccc1C(=O)Nc1ccc2ccccc2c1 | 50 | 9 | 56* | 4 | 36 | 36
CCNC(=S)N/N=C/c1cccc(C)c1 | 17 | -7 | 6 | 17 | -4 | 16
O=C(OCc1ccccc1)/C(=C/c1ccccc1Cl)NC(=O)c1ccco1 | 2 | 11 | 3 | 7 | -4 | 6
Cc1cccc(NC(=O)c2ccc(NCC3CCCO3)c([N+](=O)[O-])c2)c1 (stereo unspecified) | -6 | 7 | -3 | 25 | -7 | -17
O=C(CSc1nnc(-c2cccnc2)o1)c1cc2ccccc2oc1=O | -4 | 3 | 40 | -110 | -9 | -5
O=C(NC1CCCC1)c1cnc2n(c1=O)CCS2 | -4 | -6 | 60* | 18 | 4 | 5
CCOC(=O)c1ccccc1NC(=O)CN1CCC(n2nnc3cc(C(F)(F)F)ccc32)CC1 | -14 | 23 | -2 | 19 | 1 | 2
Cc1ccc2c(ccc[n+]2CC(=O)c2ccccc2)c1 | 10 | 2 | 9 | -58 | -2 | 5
Cc1nc(SCC(=O)c2cccs2)c2oc3ccccc3c2n1 | 7 | 18 | 72* | -1 | -5 | 1
COc1cccc(OC)c1C(=O)Nc1ccc(N2CCCC2)cc1 | 5 | -6 | 50* | 20 | 1 | 0
COc1ccc(CCn2c(S)nc3ccccc3c2=O)cc1 | 6 | 4 | 68* | 22 | -4 | 9
CCCc1nn2c(=O)cc(CSCC(=O)Nc3ccc(OC)cc3)nc2s1 | -11 | 4 | 11 | -3 | -4 | -15
SMILES | SENP6 block | EBI2 antag | AHR activator | SENP8 block-1 | SENP8 block-2 | SENP7 inh
COc1ccc(CNC(=O)c2ccc(N3CCCC3=O)cc2)cc1 | 6 | 0 | -6 | -4 | 6 | 6
COc1ccc(/C(C)=N/Nc2nc3ccccc3nc2C)cc1OC | -10 | -7 | 77* | 12 | -2 | 5
COc1cccc(/C=C/C(=O)OCC(=O)Nc2cccc(S(=O)(=O)N(C)C)c2)c1 | -4 | 13 | 2 | -259 | 0 | -6
Nc1ccc(N=Nc2ccccc2)c(N)n1 | 22 | -4 | 3 | 36* | 15 | 4
CCCC(=O)Nc1c(C(=O)OCC)[nH]c2ccccc12 | -6 | -5 | 58* | -387 | -9 | -24
CCN1C(=O)/C(=C/C2=Cc3ccccc3OC2C)SC1=S (stereo unspecified) | -24 | 5 | 3 | 4 | -14 | -2
CC(=O)c1c(C)oc2c1C(=O)c1ccccc1C2=O | / | -8 | 2 | 41* | / | /
CN(Cc1cn(-c2ccccc2)nc1-c1ccc(F)cc1)C(=O)CCC(=O)O | 10 | 0 | 1 | 25 | 7 | 5
O=C(NCCCn1ccnc1)c1sc2cccc(F)c2c1Cl | -2 | -1 | 78* | -42 | 4 | -1
COc1ccccc1C(=O)N1CCC(C(=O)c2ccc(F)cc2)CC1 | 8 | 0 | 3 | 8 | 6 | 3
CCc1ccc(NC(=O)CCC(=O)N2CCSc3ccccc32)cc1 | -9 | -3 | 69* | 8 | -12 | -9
COc1cc(/C=N/n2cc(-c3ccccc3)[nH]c2=S)cc(OC)c1O | -4 | -5 | 23 | -131 | -4 | -4
Cc1[nH]c2ccccc2c1/C=N/NC(=O)CNC(=O)Cc1ccccc1 | 14 | -6 | 40 | 10 | 13 | 4
O=C(COC(=O)C1CCN(S(=O)(=O)c2ccc3c(c2)OCCO3)CC1)Nc1cccc2ccccc12 | -13 | -8 | 0 | 23 | -14 | 0
CCOc1ccccc1NC(=O)c1oc2ccccc2c1NC(=O)C1CCCO1 (stereo unspecified) | 2 | -1 | 49* | -70 | 1 | 3
N#Cc1nc(-c2cccs2)oc1N1CCOCC1 | 3 | 2 | 28 | -308 | 2 | -7
Cc1c(/C=N/NC(=O)c2ccccc2O)c2ccccn2c1C(=O)c1ccc(F)cc1 | -23 | 7 | 53* | -172 | -4 | 4
Cc1cccc(OCC(=O)Nc2ccc(S(=O)(=O)Nc3onc(C)c3C)cc2)c1C | -11 | 10 | 0 | 10 | -6 | 7
CC(=O)c1cccc(N/C=C\C(=O)c2ccc(C)cc2)c1 | / | 6 | 3 | -236 | / | /
O=c1c2ccccc2cnn1CCOc1ccccc1 | 92* | 2 | 4 | 8 | 92* | 93*
Brc1ccc(-c2ccc(/C=N/Nc3nncc(-c4ccccc4)n3)o2)cc1 | -12 | -1 | 19 | 29 | -11 | -4
CS(=O)(=O)Nc1ccccc1C(=O)OCC(=O)N1CCC(c2ccccc2)=N1 | 4 | 10 | 1 | -131 | -2 | 7
CCOc1ccc(NC(=O)c2ccc(OC)cc2)cc1 | -41 | 13 | -1 | 24 | -7 | 7
COc1ccc(S(=O)(=O)N(C)C[C@H]2Oc3c(NC(=O)Nc4c(C)noc4C)cccc3C(=O)N([C@H](C)CO)C[C@@H]2C)cc1 | 2 | 1 | 2 | 8 | 9 | -1
C/C(CCC1CC(C)OC1=O)=N/Nc1nc(-c2ccccc2)cs1 (stereo unspecified) | 8 | -6 | 103* | 4 | 4 | 0
CC(/C=N/NC(=O)Cc1cccs1)=C\c1ccccc1 | -12 | -5 | 7 | 27 | -15 | 3
CC(OC(=O)c1cccnc1Cl)C(=O)NCc1ccccc1 (stereo unspecified) | 13 | -1 | 0 | 8 | 1 | 2
